TDP1 inh – qHTS Assay for Inhibitors of Tyrosyl-DNA Phosphodiesterase (TDP1). Tyrosyl-DNA phosphodiesterase 1 (Homo sapiens), Q9NUW8. recombinant TDP1, AlphaScreen DNA substrate cleavage. Potency, µM (titrated, usually from 130 µM), for the others: at the highest dose activity change, negative = inhibition, most hits filed as inhibitors. 350,000 tested, 0.28% active. AID 485290, 2010; further: potency means the concentration at half of the fitted maximal effect; nearly all actives have a fitted effect of over 40% in size
Target sequence (Q9NUW8 whole entry, looked up): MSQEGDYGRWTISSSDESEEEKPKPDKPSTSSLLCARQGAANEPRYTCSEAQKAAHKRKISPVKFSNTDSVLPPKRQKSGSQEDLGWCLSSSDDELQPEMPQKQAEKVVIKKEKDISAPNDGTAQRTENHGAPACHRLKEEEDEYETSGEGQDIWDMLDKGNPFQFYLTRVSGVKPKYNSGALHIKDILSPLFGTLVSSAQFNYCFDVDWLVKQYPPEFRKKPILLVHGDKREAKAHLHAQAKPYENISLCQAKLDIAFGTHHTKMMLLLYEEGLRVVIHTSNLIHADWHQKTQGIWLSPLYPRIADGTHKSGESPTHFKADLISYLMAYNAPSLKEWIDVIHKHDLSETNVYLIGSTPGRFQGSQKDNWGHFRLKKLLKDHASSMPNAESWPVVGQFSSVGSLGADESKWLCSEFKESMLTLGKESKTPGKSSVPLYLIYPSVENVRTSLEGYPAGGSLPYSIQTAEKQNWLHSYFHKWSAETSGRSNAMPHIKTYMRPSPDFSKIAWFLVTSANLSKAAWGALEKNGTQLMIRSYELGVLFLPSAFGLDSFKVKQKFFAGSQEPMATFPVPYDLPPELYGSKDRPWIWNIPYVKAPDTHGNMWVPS
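Tdp1 1 nM final; 15 min RT w/ cpd; substrate 15 nM, 5 min; beads 10 ug/ml, 10 min; AlphaScreen read. Neg ctrl: no enzyme.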
ELG1 repair inh – qHTS screen for small molecules that inhibit ELG1-dependent DNA repair in human embryonic kidney (HEK293T) cells expressing luciferase-tagged ELG1; Potency, µM (top dose mostly 46.1 µM), inactives show at the top dose activity change, negative = inhibition, hits mostly inhibitors; HEK293T ELG1-luciferase reporter, luminescence, 16 h; DNA damage induced by 5-fluorouridine; 330,000 tested, 2.3% active; AID 504467, 2011; further: potency means the concentration at half of the fitted maximal effect; nearly all actives have a fitted effect of over 55% in size
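HEK293T cells expressing luciferase-tagged ELG1 (2,000/well) received 5-Fluorouridine plus compound or DMSO for 16 hr at 37 °C. Luciferase was read by ONE-Glo luminescence after 30 min at room temperature.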
TDP1 cell CPT – qHTS for Inhibitors of human tyrosyl-DNA phosphodiesterase 1 (TDP1): qHTS in cells in presence of CPT. chicken DT40 Tdp1-/-;hTDP1 cells + 20 nM CPT, ATP luminescence, 48 h. Potency, µM (highest dose often 46.2 µM), inactives show at the top dose activity change, negative = growth inhibition, hits mostly inhibitors. 420,000 tested, 12% active. AID 686979, 2013; further: potency means the concentration at half of the fitted maximal effect; nearly all actives have a fitted effect of over 55% in size
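Cell growth measured by CellTiter-Glo luminescence after a minimum 48 h, 37 C compound exposure with 20 nM CPT in Tdp1-knockout DT40 cells stably expressing hTDP1, seeded 400/well; qHTS titration format.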
TDP1 cell noCPT – qHTS for Inhibitors of human tyrosyl-DNA phosphodiesterase 1 (TDP1): qHTS in cells in absence of CPT | 420,000 tested, 15% active | Potency, µM (top dose mostly 46.2 µM), inactives show top-dose activity change, negative = growth inhibition, hits mostly inhibitors | DT40 Tdp1-/- hTDP1 cells, no CPT, ATP luminescence, 48 h; further: potency means the concentration at half of the fitted maximal effect; nearly all actives have a fitted effect of over 55% in size
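Camptothecin absent (DMSO only). Human TDP1-complemented DT40 knockout cells, 400 cells/well, 37 °C for minimum 48 hr; ATP measured via CellTiter-Glo, 30 min dark incubation, luminescence.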
IL1B secr inh – qHTS for Inhibitors of Inflammasome Signaling: IL-1-beta AlphaLISA Primary Screen; THP-1 LPS/ATP IL-1B secretion, AlphaLISA, 16 h; hits give low values; 360,000 tested, 4.7% active; activity change, % at 57.5 µM; AID 743279, 2014; in the data active means activity change below about -50%; inconclusive means mostly about -30% to -49%
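THP-1 cells pretreated 1 hr with compounds (up to 57.5 uM final), then stimulated with LPS (250 ng/mL final) plus ATP (1.25 mM final); secreted IL-1B measured by AlphaLISA after 16 hr, decreased signal indicating inhibition.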
Giardia kill – Small Molecules that selectively kill Giardia lamblia: qHTS | activity change, % at 7.66 µM, hits read low | 340,000 tested, 0.15% active | Giardia lamblia trophozoite viability; in the data active means activity change below about -80%; inconclusive means between about -30% and that limit;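 further: parasites exposed to compound for two days anaerobically before the ATP read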
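Trophozoites 100 cells/well + cpd; 48 hrs, 37 deg C, anaerobic. ATPLite 1-Step added, 15-30 min RT, luminescence read (ATP-based viability).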
Active calls of the source: *; ! = not active in a repeat; [ ] = remark or other dose. The list is not random: actives were taken first. Their share in the collection is about 19%. Unless noted, the call rests on the fitted dose curve; in most records, active means well fitted curve in the direction sought with a large enough effect; inconclusive means small, poorly fitted or top-dose-only effect, or another doubt; inactive means no such curve, though single readings can be large; an effect the other way counts as inactive or inconclusive. On the % scale 0 is the no-effect control and ±100 the full control effect.

CCCBr was read as TDP1 inh 7%.
Screening O=c1c(C=NCCN2CCNCC2)c(O)n(C2CCCCC2)c(=O)n1C1CCCCC1 returned TDP1 inh -5%, ELG1 repair inh 10%, TDP1 cell CPT 16µM*, TDP1 cell noCPT inconclusive, IL1B secr inh -61* and Giardia kill -2.
For CCOC(=O)[C@]12Cc3cc(OC)ccc3[C@H]1N(Cc1ccccc1)C(=O)c1cc(OC)ccc12 the results were TDP1 cell CPT inconclusive, TDP1 cell noCPT 16µM* and IL1B secr inh 9.
c1ccc2c(N3CCNCC3)cccc2c1 was read as TDP1 inh 10%[56.1 µM], TDP1 cell CPT 18µM*, TDP1 cell noCPT inconclusive, IL1B secr inh inconclusive and Giardia kill 8.
Screening CN(C)CC/C=C1/c2ccccc2Sc2ccc(Cl)cc21 returned TDP1 inh 17%, ELG1 repair inh 10%, TDP1 cell CPT inconclusive, TDP1 cell noCPT 29µM*!, IL1B secr inh -63*! and Giardia kill -22.
`COP(=O)(OC)C(Nc1ccccn1)c1ccccc1` (stereo not given) gave TDP1 inh -5%, ELG1 repair inh 11%, TDP1 cell CPT -2%, TDP1 cell noCPT 0%, IL1B secr inh 13 and Giardia kill -17.
ClC=CCl was read as TDP1 inh 21%.
For COC(=O)C1=C(c2ccc(OC(F)(F)F)cc2)C[C@@H]2CC[C@H]1N2C(=O)NCCO the results were TDP1 inh 0%, ELG1 repair inh 25%, TDP1 cell CPT -13%, TDP1 cell noCPT -26%, IL1B secr inh 6 and Giardia kill -10.
Screening O=C(Oc1ccccc1)N1CCC[C@@]2(CCN(Cc3ccccc3)C2)C1 returned TDP1 cell CPT -3% and TDP1 cell noCPT -28%.
For Cc1ccc(NC(=O)OC(C)CNC(=O)Oc2cccc(C)c2)cc1 (stereo not given) the results were TDP1 inh 1%, ELG1 repair inh inconclusive, TDP1 cell CPT -26%, TDP1 cell noCPT -8%, IL1B secr inh 15 and Giardia kill -5.
Screening O=c1c2ccccc2nc(/C=C/c2cccc3ccccc23)n1-c1ccc(Cl)cc1 returned TDP1 inh 5%, TDP1 cell CPT 21µM* and TDP1 cell noCPT 26µM*.
Screening CC(O)(c1ccncc1)c1nc(-c2cccc(C(F)(F)F)c2)cs1 (stereo not given) returned TDP1 cell CPT 23µM*, TDP1 cell noCPT 21µM* and IL1B secr inh 2.
Screening C[C@]12N[C@@H](Cc3ccccc31)c1ccccc12 returned TDP1 inh 14%[56.1 µM], TDP1 cell CPT -1% and TDP1 cell noCPT -14%.
`CCOc1ccc(S(=O)(=O)N(CC(=O)NCc2ccccc2OC)c2ccccc2)cc1` gave TDP1 cell CPT 15µM* and TDP1 cell noCPT 16µM*.
`C[C@H](CO)N1C[C@H](C)[C@@H](CN(C)C(=O)Nc2ccccc2)Oc2c(NS(=O)(=O)c3ccc(F)cc3)cccc2C1=O` gave TDP1 inh 4%, ELG1 repair inh inconclusive, TDP1 cell CPT 4%, TDP1 cell noCPT -23%, IL1B secr inh -1 and Giardia kill -7.
`C=CC(=O)OCCN(C)C` gave TDP1 inh 9%.
COc1cc(C[C@@H](C)N)c(OC)cc1C was read as TDP1 cell CPT -26%[92.5 µM] and TDP1 cell noCPT inconclusive.
For CN1C2CC(OC(=O)C(CO)c3ccccc3)CC1C(O)C2 (stereo not given) the results were TDP1 inh 4%[56.1 µM], TDP1 cell CPT 9% and TDP1 cell noCPT -7%.
CCC(=O)Nc1ccccc1-c1nc2ccccc2n(C(CC)C(=O)Nc2cccc(Cl)c2)c1=O (stereo not given) was read as TDP1 inh 3%, TDP1 cell CPT 26µM* and TDP1 cell noCPT 21µM*.
`Cc1cccc(-n2c(/C=C/c3cn(C)c4ccccc34)nc3ccccc3c2=O)c1` gave TDP1 inh 2%[12.3 µM], TDP1 cell CPT 6.5µM* and TDP1 cell noCPT 9.2µM*.
`CCOC(=O)c1cc2cc(OC)ccc2n1C1CCN(Cc2ccccc2)CC1` gave TDP1 cell CPT inconclusive, TDP1 cell noCPT inconclusive and IL1B secr inh 29.
For CCCCCC[C@H]1C(=O)O[C@H](C)[C@H](NC(=O)c2cccc(NC=O)c2O)C(=O)O[C@@H](C)[C@@H]1OC(=O)CC(C)C the results were TDP1 inh 21%[56.1 µM], TDP1 cell CPT 0.017µM* and TDP1 cell noCPT 0.019µM*.
CCc1nnc(NC(=O)CSc2ccc(-c3ccco3)nn2)s1 was read as TDP1 inh 22µM*, ELG1 repair inh 0%, TDP1 cell CPT 5%, TDP1 cell noCPT 29%, IL1B secr inh 0 and Giardia kill -13.
For COc1cc(/C=C/c2ccc3ccccc3[n+]2C)cc(OC)c1OC the results were TDP1 cell CPT inconclusive and TDP1 cell noCPT 13µM*.
For CC1(C)N([O])C(c2ccc(C(=O)O)cc2)=[N+]([O-])C1(C)C the results were TDP1 cell CPT 16% and TDP1 cell noCPT -25%.
`COC(=O)C1=C(c2cc3ccccc3o2)C[C@@H]2CC[C@H]1N2C(=O)NCc1ccc(F)cc1` gave TDP1 cell CPT inconclusive, IL1B secr inh -14 and Giardia kill -2.
Screening O=C(CN1CCOCC1)c1cccc([N+](=O)[O-])c1 returned TDP1 cell CPT -9% and TDP1 cell noCPT -12%.
`N#Cc1cc2c(nc1SCC(=O)Nc1cccc(C(F)(F)F)c1)C1CCN2CC1` gave TDP1 inh 5%.
`C=CCn1c(O)c(C(C)=NCc2cc(OC)cc(OC)c2)c(=O)[nH]c1=O` gave TDP1 inh 4%, ELG1 repair inh inconclusive, TDP1 cell CPT 4.1µM*, TDP1 cell noCPT 1.6µM*, IL1B secr inh 71 and Giardia kill 6.
Screening CCC(C)NC(=O)c1c(N)n(Cc2ccc3c(c2)OCO3)c2nc3ccccc3nc12 (stereo not given) returned ELG1 repair inh inconclusive, TDP1 cell CPT inconclusive, TDP1 cell noCPT 26µM*, IL1B secr inh inconclusive and Giardia kill -7.
CCOC(=O)[C@]12Cc3ccccc3[C@H]1N(Cc1ccccc1)C(=O)c1cc(OC)ccc12 was read as TDP1 cell CPT inconclusive, TDP1 cell noCPT 18µM* and IL1B secr inh -13.
